# Results as given in PubChem BioAssay AID1347076 (National Center for Advancing Translational Sciences (NCATS), 2019).
# Among all 400,000 compounds or so, about 13,000 (3.2%) were called active. About 18% were inconclusive and are not listed. The call rests on the fitted dose curve; in most records, active means well fitted cell-killing curve with a large enough effect; inconclusive means small, poorly fitted or top-dose-only effect, or effect the other way; inactive means flat fitted curve, though single readings scatter. The entries come from a sample that favours actives as a whole.
# Assay: qHTS assay for MDR1-selective chemotherapeutics: Primary screen using the drug-selected MDR subline cells KB-V1; further: nearly all actives have a fitted effect of over 60% in size
# Conditions: KB-V1 MDR cells viability, CellTiter-Glo, 72 h; series mostly up to 46.1 µM; activity change, negative = cytotoxicity: at the top concentration
# Outline: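 Following 72 h at 37 degrees C with compound, KB-V1 cell viability was read by CellTiter-Glo luminescence, medium being phenol-red-free DMEM plus 10% FBS; concentration-response parameters came from normalized, curve-fitted qHTS data.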
# On the % scale 0 is the no-effect control and ±100 the full control effect; potency means the concentration at half of the fitted maximal effect.
SMILES,"activity change, negative = cytotoxicity",Potency
COc1ccc(C(CNCC(=O)Nc2ccccc2F)N(C)C)cc1 (stereo not given),-28% (inactive),–
Cc1cccc(OCCSc2nc3ccccc3n2CC(=O)N2CCCCC2)c1C,5.3% (inactive),–
CCOC(=O)c1c(NC(=O)CSc2nccc(=O)[nH]2)sc(C)c1C,-16.2% (inactive),–
COc1cc2c3c(c1)/C(=C1/SC(=S)NC1=O)C(=O)N3C(C)(C)C=C2C,–,9.2 µM (active)
CCOc1ccc2nc(N3CCCC(C(=O)Nc4cc(C)ccc4C)C3)sc2c1 (stereo not given),5.92% (inactive),–
O=C(NC1CCN(C(=S)Nc2ccc(Cl)cc2)CC1)C1CCCCC1,1.93% (inactive),–
O=C(CNCc1cccs1)Nc1cc(S(=O)(=O)N2CCCC2)ccc1Cl,-9.92% (inactive),–
Cc1ccc2nc(-c3ccccc3)c(CC3CCCCC3)n2c1,8.28% (inactive),–
CC(C)(C)c1ccc(S(=O)(=O)NC(=O)C2(C)CCN2C(=O)CC2CC2)cc1 (stereo not given),3.48% (inactive),–
COc1ccc2c(c1)CCc1c(C(=O)Nc3c(C)n(C)n(-c4ccccc4)c3=O)noc1-2,–,18.4 µM (active)
COC(=O)c1ccc(CN2C(=O)C(Cc3ccccc3)ON=C2c2ncccc2C)o1 (stereo not given),-9.92% (inactive),–
O=C(NCc1ccccc1)C(=O)NCC(c1ccco1)S(=O)(=O)c1ccc(Cl)cc1 (stereo not given),-23.4% (inactive),–
O=C(OCc1cc2ccccc2[nH]c1=O)c1cccnc1,-6.92% (inactive),–
Cc1ccc(OCC(=O)Nc2ccccc2Sc2ccc(Cl)cc2)c([N+](=O)[O-])n1,–,9.2 µM (active)
CC1CCc2c(sc3nc4n(c(=O)c23)CCS4)C1 (stereo not given),-10.8% (inactive),–
CC1(C)CC(=O)C=C(c2ccc(COC(=O)c3cc(F)cc(F)c3)cc2)C1=O,-6.38% (inactive),–
CC(C)c1cc(C(=O)N/N=C/C(Br)=C/c2ccccc2)n[nH]1,-26.2% (inactive),–
COCCn1c(SCC(=O)c2cc(C)ccc2C)nc2cc(C(=O)NC3CCCC3)ccc2c1=O,-7.24% (inactive),–
O=C(c1ccc(N2CCOCC2)c([N+](=O)[O-])c1)N1CCN(c2ccccc2F)CC1,-21.3% (inactive),–
CCOC(=O)[C@]12CCCC=C1N(Cc1ccc3c(c1)OCO3)C(=O)[C@H](CC(=O)N1CCN(C(=O)c3ccco3)CC1)C2,0% (inactive),–
CCCCCCN1C[C@@H](O)[C@H](n2cc(COC(=O)c3ccccc3)nn2)C[C@@H]1c1ccc(Cl)cc1,-19.6% (inactive),–
C[C@H]1CN([C@@H](C)CO)C(=O)CCCn2cc(nn2)CO[C@@H]1CN(C)S(=O)(=O)c1cccc(C#N)c1,-8.91% (inactive),–
Cc1cc(C)cc(NS(=O)(=O)c2ccc(F)cc2)c1,1.11% (inactive),–
COc1ccc(NC(=O)CNC(=O)Cc2ccccc2)cc1OC,0% (inactive),–
COc1ccc(-n2nc3c(c2NC(=O)Cc2cccc(C)c2)CS(=O)C3)cc1 (stereo not given),-2.57% (inactive),–

SMILES,"activity change, negative = cytotoxicity",Potency
Cc1ccc(CNC(=O)CCc2c(C)nc3c(c(C)nn3-c3ccccc3)c2C)cc1,-3.47% (inactive),–
CCOC(=O)c1sc(NC(=O)C(CC)Sc2nccn2C)nc1C (stereo not given),-18.2% (inactive),–
COC(=O)c1ccc2c(=O)n(CCN3CCOCC3)c(SCC(=O)Nc3cccc(OC)c3)nc2c1,-15.6% (inactive),–
Clc1ccc(-c2cccc3nccn23)cc1,-9.65% (inactive),–
CSCCC(NC(N)=O)C(=O)N(C)CC(=O)Nc1ccc(C)cc1 (stereo not given),1.58% (inactive),–
CCc1ccc(-c2nn3c(C)nnc3s2)cc1NC(=O)c1ccc(-c2cccc(Cl)c2)o1,-9.55% (inactive),–
COc1ccc(OC)c(NC(=O)c2cc(-c3cc(F)ccc3OCC3CCCO3)n[nH]2)c1 (stereo not given),-1.76% (inactive),–
O=C(Nc1ccc(Br)cn1)c1ccc([N+](=O)[O-])o1,-28.8% (inactive),–
COc1ccc(NC(=O)c2sc(=O)n(Cc3ccc(S(=O)(=O)N(C)C)cc3)c2C)cc1,–,9.2 µM (active)
Cc1nc(-c2ccc(F)cc2)c(CC(=O)Nc2cccc(S(=O)(=O)N3CCOCC3)c2)s1,-8.88% (inactive),–
Cc1nn(-c2ccccc2)c(C)c1NC(=O)COC(=O)c1cc(Cl)ccc1O,-4.72% (inactive),–
CCCCc1nc2ccc(F)cc2cc1C,-2.71% (inactive),–
COc1ccc(NC(C)=O)cc1NC(=O)CN1CCN(c2ccc(F)cc2)CC1,0% (inactive),–
CC(C)C[C@H]1CNC(=O)C(=O)N1C[C@H]1CCCN1C[C@H](Cc1ccc(O)cc1)N1C[C@H](CC(C)C)N(CC2CCCCCC2)C(=O)C1=O,2.62% (inactive),–
CN(C)CCNC(=O)c1ccc(Cl)c2cc3ccccc3nc12,–,2.06 µM (active)
COc1ccc(N2C(=O)CSC23C(=O)N(Cc2cccc(F)c2)c2ccccc23)cc1Cl (stereo not given),–,16.4 µM (active)
CCOCCCNCc1cc(Br)ccc1OCC,-3.55% (inactive),–
CSCCC(c1nnnn1Cc1ccccc1)N1CCN(C/C=C/c2ccccc2)CC1 (stereo not given),-8.22% (inactive),–
Cc1cc(C)c2cc(CN(Cc3cccs3)Cc3nnnn3CC3CCCO3)c(=O)[nH]c2c1 (stereo not given),–,16.4 µM (active)
CCC(C)NCCOCCOc1ccc(Br)cc1C (stereo not given),–,20.6 µM (active)
COc1ccc(C(=O)Nc2onc3c2CCCC3)cc1,-22.3% (inactive),–
COc1cc(OC)c(/C=N/NC(=O)c2ccc([N+](=O)[O-])cc2)cc1Br,8.39% (inactive),–
CCC(C)(C)n1nnnc1CN1CCN(c2nc3ccc(C)cc3cc2C#N)CC1,–,23.1 µM (active)
O=Nc1c(O)cc(O)c2ccccc12,-0.874% (inactive),–
CN(C)c1nc(N)nc(CSc2nnnn2-c2cccc3ccccc23)n1,–,6.51 µM (active)

SMILES,"activity change, negative = cytotoxicity",Potency
CCCCCOC(=O)NCCOC(=O)Nc1ccc(C(=O)OCC)cc1,–,16.4 µM (active)
CN(C)C(=S)N=c1ssc(=S)n1Cc1ccco1,–,4.11 µM (active)
O=C1[C@H]2[C@@H](c3ccc(C(F)(F)F)cc3)N[C@]3(CCCN(Cc4ccc(Br)cc4)C3=O)[C@H]2C(=O)N1Cc1ccccc1,-1.88% (inactive),–
OC(Cc1ccc2ccccc2n1)c1ccc(Cl)c(Cl)c1 (stereo not given),1.97% (inactive),–
O=C1c2ccccc2-c2ccccc2NC1O (stereo not given),4.64% (inactive),–
CC(NC(=O)c1ccc(N2CCNCC2)c([N+](=O)[O-])c1)C12CC3CC(CC(C3)C1)C2 (stereo not given),-12.3% (inactive),–
COc1ccc(CCCc2nnc(SCc3nc4ccccc4c(=O)[nH]3)n2C)cc1,-19.7% (inactive),–
O=C(COc1ccc2c(C(F)(F)F)cc(=O)oc2c1)Nc1ccc2c(c1)OCCO2,0% (inactive),–
CCS(=O)(=O)Nc1cc(C(=O)OC)ccc1C(=O)OC,12.8% (inactive),–
Cc1c(CN2CC[C@@H](N3CCN(c4ccccn4)CC3)[C@H](O)C2)[nH]c2ccc(F)cc12,19.3% (inactive),–
Nc1cc(C(F)(F)F)ccc1N1CCOCC1,–,20.6 µM (active)
COc1cc(OC)c(S(=O)(=O)Nc2ccccc2C(=O)O)cc1S(=O)(=O)Nc1ccccc1C(=O)O,0% (inactive),–
Cc1cc(C)c2cc(CN(Cc3nnnn3Cc3ccc(F)cc3)C3CCCC3)c(=O)[nH]c2c1,-1.44% (inactive),–
O=S(=O)(c1ccc(SCc2ccc(Br)cc2)nc1)N1CCOCC1,–,13 µM (active)
CN(c1ccccc1)S(=O)(=O)c1cccc(NC(=O)Cc2ccc(Cl)cc2)c1,–,5.8 µM (active)
Cc1ccc(S(=O)(=O)N2C[C@H]3n4c(=O)ccc(=O)n4C[C@H](OC(=O)NC4CCCC4)[C@@]3(O)C2)cc1,6.2% (inactive),–
C=CCn1c(SCC(=O)Nc2ccc(NC(C)=O)cc2)nc2sc(C)c(C)c2c1=O,-12.4% (inactive),–
CCCCC[C@H](C)N1C[C@@H](COCc2ccccc2)Oc2cc(N3CCC[C@@H]3CO)ccc2S1(=O)=O,13.8% (inactive),–
COC(=O)c1scc(-c2ccc(C)cc2)c1S(=O)(=O)Nc1cc(Cl)c(OC)cc1OC,-3.69% (inactive),–
O=c1cc(N2CCCCC2)c(-c2ccccc2)nn1Cc1cccc(F)c1,-29.3% (inactive),–
N#Cc1ccccc1NC(=O)c1cccc(COc2ccc(Cl)cc2Cl)c1,0.166% (inactive),–
O=C(NCc1ccco1)c1ccc(Cn2c(=O)c3sccc3n(Cc3ccc(F)cc3)c2=O)cc1,-10.9% (inactive),–
Cc1ccc(NC(=S)NC(=O)/C=C/c2ccc(Cl)cc2)cc1,4.47% (inactive),–
C=CCNc1ncnc2ccc(Br)cc12,–,20.6 µM (active)
CCN(CCCNC(=O)c1c(C)oc2ncn(CC(C)C)c(=O)c12)Cc1ccccc1,2.97% (inactive),–

SMILES,"activity change, negative = cytotoxicity",Potency
COc1ccc(C2=NN(C(=O)CSc3nnnn3C)C(c3ccco3)C2)cc1 (stereo not given),56% (inactive),–
O=C(COC(=O)c1cccc(Cl)c1Cl)NC1CCCCCC1,12.9% (inactive),–
C[C@H]1CN([C@@H](C)CO)C(=O)CCCn2cc(nn2)CO[C@@H]1CN(C)S(=O)(=O)c1ccc(-c2ccccc2)cc1,13.4% (inactive),–
Cc1cc(Cl)ccc1OCCCC(=O)Nc1cccc(-n2cnnn2)c1,-0.681% (inactive),–
CCOC(=O)C1=CC[C@@H](c2ccccc2)N(S(=O)(=O)c2ccc(C)cc2)[C@H]1c1ccc(CC)cc1,-16.3% (inactive),–
O=C(CN(c1ccccc1)S(=O)(=O)c1ccc(Cl)cc1)Nc1ccccc1C(=O)N1CCCC1,–,5.8 µM (active)
CC(C)CC(=O)Nc1cc(C(F)(F)F)ccc1N1CCOCC1,-6.92% (inactive),–
O=S1(=O)CC(N2CCN(c3ccccn3)CC2)CN1Cc1ccc(F)cc1 (stereo not given),-24.7% (inactive),–
Cc1ccc(NC(=O)Nc2cccnc2)cc1,-4.27% (inactive),–
Cn1nnnc1SCC(=O)Nc1cccc(S(=O)(=O)N2CCCCC2)c1,–,20.6 µM (active)
Cc1ccccc1-c1nc(NC(C)C)nc2cc(-c3ccccc3)sc12,3.17% (inactive),–
O=[n+]1c2c(n([O-])c3cc(Br)ccc31)CCC2,0% (inactive),–
CC(OC(=O)c1cccc(S(=O)(=O)N2CCOCC2)c1)C(=O)NCC1CCCCC1 (stereo not given),2.96% (inactive),–
CCc1cccc(NC(=O)Cn2nc(CC)n3c(cc4cc(C)ccc43)c2=O)c1,-19.3% (inactive),–
COC(=O)c1c(NC(=O)CN2C(=O)NC(CCc3ccccc3)C2=O)sc2c1CCCCC2 (stereo not given),0.551% (inactive),–
COc1ccc(C(=O)N2CCCCC2c2cc(C(=O)Nc3ccccc3)no2)cc1 (stereo not given),-4.79% (inactive),–
Cc1cccc2cc(CN(Cc3cccs3)C(c3nnnn3C3CCCC3)C(C)C)c(=O)[nH]c12 (stereo not given),9.62% (inactive),–
COc1ccc2c(c1)C(c1cccs1)=NNC(c1cccnc1)=N2,-13.5% (inactive),–
CC(C)C(=O)N1CCN(c2nc(-c3ccccc3)c3c(c2C#N)CC(C)(C)OC3)CC1,15.4% (inactive),–
CCOC(=O)c1c(C)[nH]c(C)c1S(=O)(=O)N1CCC(C(=O)Nc2ccc(C)c(Cl)c2)CC1,0% (inactive),–
CCCCC12CN3CC(C)(CN(C1)C3c1ccc(O)c(OC)c1)C2=O (stereo not given),-1.76% (inactive),–
CCC(C)NC(=O)Cn1nc(C(F)(F)F)c2c1CCC2 (stereo not given),4.8% (inactive),–
C[C@@H]1Cn2cnc(C(=O)Nc3ccc(CNC(=O)OC(C)(C)C)cc3)c2C(=O)N1,-13.1% (inactive),–
Cn1c(=O)c2c(n3c4ccccc4nc13)NC(=O)CC2c1cccc(Cl)c1 (stereo not given),1.02% (inactive),–
COc1ccc(-c2c(C)cc3oc(=O)cc(-c4ccccc4)c3c2C)cc1F,-36% (inactive),–
